Consider 36 targets from the supplement of paper PMC10849652.

The full data set covers some 7,900 targets. This sample favours those with a hit. About 0.6% of all pairs of compound and target were hits. A number with no mark means an inactive call.

UniProt P02585, sequence (P02585 whole entry, looked up): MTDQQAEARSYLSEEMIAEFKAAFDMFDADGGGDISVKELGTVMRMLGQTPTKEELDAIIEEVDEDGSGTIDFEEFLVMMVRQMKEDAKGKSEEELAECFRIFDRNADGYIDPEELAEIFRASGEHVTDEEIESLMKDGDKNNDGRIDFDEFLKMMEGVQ
UniProt Q9Y4E8, sequence (Q9Y4E8 whole entry, looked up): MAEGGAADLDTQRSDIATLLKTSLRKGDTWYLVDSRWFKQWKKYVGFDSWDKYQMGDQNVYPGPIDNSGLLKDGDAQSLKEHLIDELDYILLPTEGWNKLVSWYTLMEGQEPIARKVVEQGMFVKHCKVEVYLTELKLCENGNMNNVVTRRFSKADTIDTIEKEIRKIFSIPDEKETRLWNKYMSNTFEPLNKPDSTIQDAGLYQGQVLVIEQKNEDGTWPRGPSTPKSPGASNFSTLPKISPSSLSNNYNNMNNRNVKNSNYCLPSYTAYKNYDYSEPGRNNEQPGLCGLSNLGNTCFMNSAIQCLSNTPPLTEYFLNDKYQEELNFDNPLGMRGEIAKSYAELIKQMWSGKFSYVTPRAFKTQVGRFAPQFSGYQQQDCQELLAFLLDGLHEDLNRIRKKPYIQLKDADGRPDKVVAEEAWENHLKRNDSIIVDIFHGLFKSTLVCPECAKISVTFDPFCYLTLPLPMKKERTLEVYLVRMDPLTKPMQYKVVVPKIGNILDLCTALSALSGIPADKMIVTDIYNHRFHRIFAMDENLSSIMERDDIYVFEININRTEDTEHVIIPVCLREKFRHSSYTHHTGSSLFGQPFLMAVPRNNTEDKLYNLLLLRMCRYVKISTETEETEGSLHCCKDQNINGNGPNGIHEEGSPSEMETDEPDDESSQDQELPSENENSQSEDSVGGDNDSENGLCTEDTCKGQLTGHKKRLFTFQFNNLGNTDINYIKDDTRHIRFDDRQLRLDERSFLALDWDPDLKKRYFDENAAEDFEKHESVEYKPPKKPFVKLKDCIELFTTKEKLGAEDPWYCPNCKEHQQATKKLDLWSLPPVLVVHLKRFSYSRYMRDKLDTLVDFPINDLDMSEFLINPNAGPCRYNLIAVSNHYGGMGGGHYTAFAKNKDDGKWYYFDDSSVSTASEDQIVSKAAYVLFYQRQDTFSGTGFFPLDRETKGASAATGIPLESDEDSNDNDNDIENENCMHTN
UniProt Q9BXJ8, sequence (Q9BXJ8 whole entry, looked up): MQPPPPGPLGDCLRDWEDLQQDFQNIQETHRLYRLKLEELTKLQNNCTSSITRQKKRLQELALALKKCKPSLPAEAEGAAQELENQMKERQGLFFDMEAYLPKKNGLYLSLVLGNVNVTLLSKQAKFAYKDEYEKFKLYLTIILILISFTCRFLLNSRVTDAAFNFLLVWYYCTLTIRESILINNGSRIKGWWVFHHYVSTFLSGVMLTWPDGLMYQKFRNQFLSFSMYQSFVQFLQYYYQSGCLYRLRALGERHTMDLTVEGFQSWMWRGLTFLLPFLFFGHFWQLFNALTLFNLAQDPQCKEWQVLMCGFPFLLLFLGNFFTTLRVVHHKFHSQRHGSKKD
UniProt P22314, sequence (P22314 whole entry, looked up): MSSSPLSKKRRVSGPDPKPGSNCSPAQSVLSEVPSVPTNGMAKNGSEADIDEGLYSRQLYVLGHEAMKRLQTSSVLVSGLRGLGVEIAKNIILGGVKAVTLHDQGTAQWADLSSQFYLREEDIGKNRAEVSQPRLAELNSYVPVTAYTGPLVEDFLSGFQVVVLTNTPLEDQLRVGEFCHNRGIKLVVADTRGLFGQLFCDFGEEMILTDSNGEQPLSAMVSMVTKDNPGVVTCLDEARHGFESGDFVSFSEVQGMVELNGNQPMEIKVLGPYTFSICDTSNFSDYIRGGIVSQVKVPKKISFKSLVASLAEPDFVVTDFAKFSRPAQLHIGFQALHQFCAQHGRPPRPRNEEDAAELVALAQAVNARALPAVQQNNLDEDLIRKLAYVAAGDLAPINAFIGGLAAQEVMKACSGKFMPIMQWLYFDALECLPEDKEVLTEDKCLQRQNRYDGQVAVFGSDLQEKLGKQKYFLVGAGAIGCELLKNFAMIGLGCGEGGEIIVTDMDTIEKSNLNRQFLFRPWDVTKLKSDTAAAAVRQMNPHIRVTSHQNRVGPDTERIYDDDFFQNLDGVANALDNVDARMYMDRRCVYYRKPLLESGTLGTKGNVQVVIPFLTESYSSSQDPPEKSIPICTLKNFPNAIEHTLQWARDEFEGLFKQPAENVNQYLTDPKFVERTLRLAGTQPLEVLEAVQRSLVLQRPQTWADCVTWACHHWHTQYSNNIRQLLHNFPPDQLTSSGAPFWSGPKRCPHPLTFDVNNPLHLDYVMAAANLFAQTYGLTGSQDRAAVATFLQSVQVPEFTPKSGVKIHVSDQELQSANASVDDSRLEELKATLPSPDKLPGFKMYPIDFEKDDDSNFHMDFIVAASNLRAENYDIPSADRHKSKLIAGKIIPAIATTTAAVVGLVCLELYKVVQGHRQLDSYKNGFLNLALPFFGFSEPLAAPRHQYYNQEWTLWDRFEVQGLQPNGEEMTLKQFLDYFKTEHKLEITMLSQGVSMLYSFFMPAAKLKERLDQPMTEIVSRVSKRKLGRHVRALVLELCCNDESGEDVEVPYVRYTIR
UniProt O14980, sequence (O14980 whole entry, looked up): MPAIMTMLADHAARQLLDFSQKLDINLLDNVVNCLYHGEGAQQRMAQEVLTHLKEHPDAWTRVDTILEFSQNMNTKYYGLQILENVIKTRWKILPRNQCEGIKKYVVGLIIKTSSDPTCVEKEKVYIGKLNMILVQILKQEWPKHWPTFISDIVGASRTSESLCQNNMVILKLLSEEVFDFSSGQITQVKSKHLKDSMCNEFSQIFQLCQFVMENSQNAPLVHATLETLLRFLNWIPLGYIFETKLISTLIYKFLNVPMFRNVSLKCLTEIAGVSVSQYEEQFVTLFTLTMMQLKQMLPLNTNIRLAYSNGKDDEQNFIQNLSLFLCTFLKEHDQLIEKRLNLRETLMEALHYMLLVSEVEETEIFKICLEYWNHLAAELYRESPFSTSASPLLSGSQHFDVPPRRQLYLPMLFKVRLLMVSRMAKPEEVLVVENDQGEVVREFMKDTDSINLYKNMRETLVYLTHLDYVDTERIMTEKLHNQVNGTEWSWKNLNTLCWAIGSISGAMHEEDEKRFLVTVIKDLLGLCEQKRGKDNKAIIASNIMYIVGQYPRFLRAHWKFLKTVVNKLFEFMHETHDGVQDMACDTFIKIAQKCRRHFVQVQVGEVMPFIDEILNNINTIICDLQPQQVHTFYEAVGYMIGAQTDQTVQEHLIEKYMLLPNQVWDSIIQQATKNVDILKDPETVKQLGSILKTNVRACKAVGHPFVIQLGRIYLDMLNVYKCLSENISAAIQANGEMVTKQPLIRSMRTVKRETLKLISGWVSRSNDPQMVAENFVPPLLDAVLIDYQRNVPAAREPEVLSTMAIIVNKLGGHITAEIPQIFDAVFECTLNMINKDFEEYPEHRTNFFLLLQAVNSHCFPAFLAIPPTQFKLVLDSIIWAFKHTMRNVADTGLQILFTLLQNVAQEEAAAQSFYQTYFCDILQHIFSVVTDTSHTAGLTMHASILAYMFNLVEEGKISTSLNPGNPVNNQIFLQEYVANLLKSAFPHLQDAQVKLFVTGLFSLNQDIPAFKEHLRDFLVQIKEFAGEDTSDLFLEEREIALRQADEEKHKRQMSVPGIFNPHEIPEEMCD
UniProt A0JNW5, sequence (A0JNW5 whole entry, looked up): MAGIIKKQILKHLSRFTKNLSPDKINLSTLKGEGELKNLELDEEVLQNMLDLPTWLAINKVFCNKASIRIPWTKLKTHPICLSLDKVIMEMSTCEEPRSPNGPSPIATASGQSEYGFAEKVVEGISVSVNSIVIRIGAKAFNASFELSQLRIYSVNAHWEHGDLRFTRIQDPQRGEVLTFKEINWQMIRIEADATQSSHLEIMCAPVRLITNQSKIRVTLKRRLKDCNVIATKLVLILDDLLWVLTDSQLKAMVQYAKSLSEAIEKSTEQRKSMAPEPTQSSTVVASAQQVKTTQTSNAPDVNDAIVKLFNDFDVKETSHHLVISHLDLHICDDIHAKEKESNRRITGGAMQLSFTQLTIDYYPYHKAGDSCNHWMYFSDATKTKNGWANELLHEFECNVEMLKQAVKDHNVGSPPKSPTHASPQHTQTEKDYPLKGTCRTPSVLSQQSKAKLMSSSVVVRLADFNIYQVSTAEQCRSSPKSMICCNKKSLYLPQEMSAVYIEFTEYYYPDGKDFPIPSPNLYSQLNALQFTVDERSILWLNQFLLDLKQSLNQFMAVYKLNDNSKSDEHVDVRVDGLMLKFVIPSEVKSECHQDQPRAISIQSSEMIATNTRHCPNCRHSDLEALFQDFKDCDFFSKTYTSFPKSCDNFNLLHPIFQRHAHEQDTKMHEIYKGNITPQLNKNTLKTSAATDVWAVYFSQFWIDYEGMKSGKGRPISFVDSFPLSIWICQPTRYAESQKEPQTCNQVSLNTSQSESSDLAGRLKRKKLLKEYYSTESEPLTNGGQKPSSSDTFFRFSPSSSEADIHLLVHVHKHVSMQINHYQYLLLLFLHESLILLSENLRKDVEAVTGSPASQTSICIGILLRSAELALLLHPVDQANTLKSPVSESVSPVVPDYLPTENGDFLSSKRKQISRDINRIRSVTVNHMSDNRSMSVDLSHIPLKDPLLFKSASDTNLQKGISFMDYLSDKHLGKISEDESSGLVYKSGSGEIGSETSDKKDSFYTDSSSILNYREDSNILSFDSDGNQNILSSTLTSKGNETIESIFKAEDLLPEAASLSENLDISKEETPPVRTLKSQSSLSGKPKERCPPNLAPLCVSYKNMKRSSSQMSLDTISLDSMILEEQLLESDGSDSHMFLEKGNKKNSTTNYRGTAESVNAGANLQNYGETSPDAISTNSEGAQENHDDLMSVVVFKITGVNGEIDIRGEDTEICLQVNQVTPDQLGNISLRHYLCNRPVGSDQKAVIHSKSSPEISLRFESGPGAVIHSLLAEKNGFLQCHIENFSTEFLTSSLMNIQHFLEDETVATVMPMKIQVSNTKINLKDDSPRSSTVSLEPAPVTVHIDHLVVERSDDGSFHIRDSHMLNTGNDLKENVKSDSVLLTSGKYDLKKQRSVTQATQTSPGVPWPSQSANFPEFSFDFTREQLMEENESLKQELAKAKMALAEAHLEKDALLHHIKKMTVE

Compound in the first experiment: NC(=O)c1cnc(N[C@@H]2CCCC[C@@H]2N)nc1Nc1cccc(-n2nccn2)c1
The experiment can be described thus: log2 fold change, soluble protein after heating vs DMSO (PISA); higher = thermal stabilisation; K562 cells, 10 uM, 30 min; active = over 0.2 and 3.5 SD of the protein, either way, in both replicates (recomputed). The essentials:
(§1)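 Values are thermal stability changes relative to control samples and are taken from duplicates. They are stated as log2 fold changes. Before quantification by TMTpro 16plex LC-MS/MS with equalised channel sums, K562 cells at 2×10^6 cells/mL were treated with 10 μM compound for 30 min, heated in aliquots for 3 min across 48°C-58°C, pooled, extracted in PBS with 0.5% NP-40 at 4°C, and centrifuged at 21,000xg for 90 min to give the soluble supernatant.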
For the target TMEM120A (UniProt Q9BXJ8), the log2 fold change is 0.089.

Regarding USP48 isoform 8 (UniProt Q86UV5), the log2 fold change is 0.002.

In the case of TNFRSF10A (UniProt O00220), the log2 fold change is -0.019.

As to TSG101 (UniProt Q99816), the log2 fold change is -0.082.

With UHRF1BP1L (UniProt A0JNW5), the log2 fold change is -0.017.

On to TTC4 (UniProt O95801), for which the log2 fold change is -0.047.

On to UBA1 (UniProt P22314), for which the log2 fold change is -0.112.

For TTI1 (UniProt O43156), the log2 fold change is -0.093.

Take USP15 (UniProt Q9Y4E8): the log2 fold change is -0.078.

For U2AF2 (UniProt P26368), the log2 fold change was -0.021.

XPO1 (UniProt O14980): the log2 fold change was -0.056.

Take TNNC2 (UniProt P02585): the log2 fold change is 0.006.

Turning to UBA6, the log2 fold change was -0.065.

Compound in a further experiment: NC1(c2ccc(-c3nc4ccn5c(=O)[nH]nc5c4cc3-c3ccccc3)cc2)CCC1
The experiment is described as above. The essentials: as §1
Turning to VPS11 (UniProt Q9H270), the log2 fold change is -0.159.

With TNFRSF8 (UniProt P28908), the log2 fold change was 0.106.

In the case of UGGT1 (UniProt Q9NYU2), the log2 fold change was -0.06.

For WDR37 isoform 2 (UniProt Q9Y2I8), the log2 fold change was -0.052.

Regarding WDR41 (UniProt Q9HAD4), the log2 fold change was -0.173.

For the target UBLCP1 (UniProt Q8WVY7), the log2 fold change was -0.165.

As to VRK2 (UniProt Q86Y07), the log2 fold change is -0.111.

Turning to WNK1 isoform 7 (UniProt Q9H4A3), the log2 fold change is -0.037.

Regarding UPF3B (UniProt Q9BZI7), the log2 fold change is 0.315.

As to TTC38 (UniProt Q5R3I4), the log2 fold change is -0.263.

As for WRB (UniProt O00258), the log2 fold change was -0.018.

Consider VPS50 (UniProt Q96JG6), for which the log2 fold change was -0.11.

Take VDAC1 (UniProt P21796): the log2 fold change is 0.008.

For the target USP14 (UniProt P54578), the log2 fold change is -0.161.

XPO5 (UniProt Q9HAV4): the log2 fold change is -0.234 (active).

Regarding TMEM223 (UniProt A0PJW6), the log2 fold change was -0.1.

Turning to TMEM161B (UniProt Q8NDZ6), the log2 fold change is -0.017.

Take TUBAL3 (UniProt A6NHL2): the log2 fold change was -0.006.

TMEM263 (UniProt Q8WUH6): the log2 fold change is -0.389.

As for VTA1 (UniProt Q9NP79), the log2 fold change was -0.185.

For XPNPEP3 (UniProt Q9NQH7), the log2 fold change was -0.074.

Regarding TNPO1 (UniProt Q92973), the log2 fold change is -0.157.

In the case of WDR11 (UniProt Q9BZH6), the log2 fold change was -0.087.

Turning to TMEM120A (UniProt Q9BXJ8), the log2 fold change was 0.058.

In the case of USP48 isoform 8 (UniProt Q86UV5), the log2 fold change was -0.235.

Take TNFRSF10A (UniProt O00220): the log2 fold change is 0.06.

Consider TSG101 (UniProt Q99816), for which the log2 fold change is -0.157.

As for UHRF1BP1L (UniProt A0JNW5), the log2 fold change was -0.028.

For TTC4 (UniProt O95801), the log2 fold change is -0.064.

As to UBA1 (UniProt P22314), the log2 fold change was -0.275.

Regarding TTI1 (UniProt O43156), the log2 fold change is -0.181.

In the case of USP15 (UniProt Q9Y4E8), the log2 fold change was -0.185.

Consider U2AF2 (UniProt P26368), for which the log2 fold change was 0.033.

On to XPO1 (UniProt O14980), for which the log2 fold change was -0.249 (active).

TNNC2 (UniProt P02585): the log2 fold change is -0.028.

For the target UBA6, the log2 fold change was -0.14.

Compound in another experiment: NCC(=O)Nc1ccc(-n2nc(C(F)(F)F)cc2-c2ccc3c(ccc4ccccc43)c2)cc1
The experiment is described as above. The essentials:
as §1
For the target VPS11 (UniProt Q9H270), the log2 fold change is -0.028.

With TNFRSF8 (UniProt P28908), the log2 fold change is 0.025.

Turning to UGGT1 (UniProt Q9NYU2), the log2 fold change was 0.017.

Consider WDR37 isoform 2 (UniProt Q9Y2I8), for which the log2 fold change was -0.08.

With WDR41 (UniProt Q9HAD4), the log2 fold change was -0.005.

On to UBLCP1 (UniProt Q8WVY7), for which the log2 fold change is -0.048.

Consider VRK2 (UniProt Q86Y07), for which the log2 fold change is -0.025.

For WNK1 isoform 7 (UniProt Q9H4A3), the log2 fold change was -0.042.

As for UPF3B (UniProt Q9BZI7), the log2 fold change is 0.096.

For TTC38 (UniProt Q5R3I4), the log2 fold change was -0.09.

On to WRB (UniProt O00258), for which the log2 fold change was 0.006.

On to VPS50 (UniProt Q96JG6), for which the log2 fold change was -0.046.

As for VDAC1 (UniProt P21796), the log2 fold change was 0.019.

Regarding USP14 (UniProt P54578), the log2 fold change was -0.057.

Turning to XPO5 (UniProt Q9HAV4), the log2 fold change was -0.074.

For TMEM223 (UniProt A0PJW6), the log2 fold change is 0.071.

For the target TMEM161B (UniProt Q8NDZ6), the log2 fold change is -0.073.

TUBAL3 (UniProt A6NHL2): the log2 fold change was 0.031.

In the case of TMEM263 (UniProt Q8WUH6), the log2 fold change was -0.299.

For the target VTA1 (UniProt Q9NP79), the log2 fold change is -0.045.

Take XPNPEP3 (UniProt Q9NQH7): the log2 fold change is 0.

TNPO1 (UniProt Q92973): the log2 fold change was -0.06.

On to WDR11 (UniProt Q9BZH6), for which the log2 fold change is -0.192.

For TMEM120A (UniProt Q9BXJ8), the log2 fold change is 0.091.

As for USP48 isoform 8 (UniProt Q86UV5), the log2 fold change was -0.125.

Regarding TNFRSF10A (UniProt O00220), the log2 fold change was 0.029.

TSG101 (UniProt Q99816): the log2 fold change was -0.033.

Consider UHRF1BP1L (UniProt A0JNW5), for which the log2 fold change was 0.055.

As to TTC4 (UniProt O95801), the log2 fold change is -0.073.

For UBA1 (UniProt P22314), the log2 fold change is -0.101.

For TTI1 (UniProt O43156), the log2 fold change is -0.022.

Consider USP15 (UniProt Q9Y4E8), for which the log2 fold change is -0.066.

For U2AF2 (UniProt P26368), the log2 fold change was -0.051.

With XPO1 (UniProt O14980), the log2 fold change is -0.026.

As for TNNC2 (UniProt P02585), the log2 fold change was 0.028.

UBA6: the log2 fold change is -0.047.
